Results filed as inconclusive are left out. Where a call stands in place of a potency, no number is given. The source made the active and inactive calls. Unless noted, calls follow the shape of the full dose curve.
Legend:
[1] = molecular target: Atrial natriuretic peptide receptor 1 (Homo sapiens) (UniProt P16066); assay: Natriuretic polypeptide receptor (hNpr1) antagonism - Pilot screen (AID 1347049);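 also: agonist-evoked cGMP luminescence read 20 min after hNppA addition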; also: potency is read from the fitted curve at half-maximal effect
Chain of Atrial natriuretic peptide receptor 1 (Homo sapiens) (P16066 whole entry, looked up): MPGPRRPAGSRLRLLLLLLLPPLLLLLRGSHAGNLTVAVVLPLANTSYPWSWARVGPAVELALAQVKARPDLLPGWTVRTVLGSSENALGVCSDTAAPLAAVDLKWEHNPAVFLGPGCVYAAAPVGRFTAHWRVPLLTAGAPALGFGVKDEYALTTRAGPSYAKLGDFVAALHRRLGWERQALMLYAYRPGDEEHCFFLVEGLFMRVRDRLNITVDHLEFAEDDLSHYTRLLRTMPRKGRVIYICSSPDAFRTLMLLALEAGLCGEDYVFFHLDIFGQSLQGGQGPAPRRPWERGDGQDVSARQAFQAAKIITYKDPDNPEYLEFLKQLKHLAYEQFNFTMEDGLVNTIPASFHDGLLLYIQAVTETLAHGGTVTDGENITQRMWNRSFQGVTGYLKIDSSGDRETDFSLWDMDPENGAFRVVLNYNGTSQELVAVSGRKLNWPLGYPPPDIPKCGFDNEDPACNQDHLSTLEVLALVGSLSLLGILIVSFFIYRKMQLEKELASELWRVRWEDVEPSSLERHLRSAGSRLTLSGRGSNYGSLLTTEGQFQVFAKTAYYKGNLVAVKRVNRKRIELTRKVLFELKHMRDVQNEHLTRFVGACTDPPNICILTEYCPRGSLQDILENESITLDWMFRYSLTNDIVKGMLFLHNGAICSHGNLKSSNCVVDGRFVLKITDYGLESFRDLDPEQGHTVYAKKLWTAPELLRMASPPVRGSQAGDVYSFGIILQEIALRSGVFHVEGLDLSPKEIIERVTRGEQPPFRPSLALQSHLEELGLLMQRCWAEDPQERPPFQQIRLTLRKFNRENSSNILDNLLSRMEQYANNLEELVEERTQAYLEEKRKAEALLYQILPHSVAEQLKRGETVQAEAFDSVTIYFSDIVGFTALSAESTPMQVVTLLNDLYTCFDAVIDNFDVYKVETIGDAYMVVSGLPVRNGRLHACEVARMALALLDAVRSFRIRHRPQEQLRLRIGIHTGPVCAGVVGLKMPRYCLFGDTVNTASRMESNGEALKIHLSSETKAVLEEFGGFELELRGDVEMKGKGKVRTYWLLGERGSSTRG
Method in brief: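 cGMP-sensor HEK293/hNpr1 cells, 1500/well, plated overnight at 37C. 2% GloSensor reagent, 2 h RT. Compound (23 nL pin transfer) 30 min RT, baseline luminescence pre-read. 0.1 nM hNppA, 20 min RT, post-read.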

[2] = molecular target: Atrial natriuretic peptide receptor 2 (Homo sapiens) (UniProt P20594); assay: Natriuretic polypeptide receptor (hNpr2) antagonism - Pilot subtype selectivity assay (AID 1347050); also: potency is read from the fitted curve at half-maximal effect
Chain of Atrial natriuretic peptide receptor 2 (Homo sapiens) (P20594 whole entry, looked up): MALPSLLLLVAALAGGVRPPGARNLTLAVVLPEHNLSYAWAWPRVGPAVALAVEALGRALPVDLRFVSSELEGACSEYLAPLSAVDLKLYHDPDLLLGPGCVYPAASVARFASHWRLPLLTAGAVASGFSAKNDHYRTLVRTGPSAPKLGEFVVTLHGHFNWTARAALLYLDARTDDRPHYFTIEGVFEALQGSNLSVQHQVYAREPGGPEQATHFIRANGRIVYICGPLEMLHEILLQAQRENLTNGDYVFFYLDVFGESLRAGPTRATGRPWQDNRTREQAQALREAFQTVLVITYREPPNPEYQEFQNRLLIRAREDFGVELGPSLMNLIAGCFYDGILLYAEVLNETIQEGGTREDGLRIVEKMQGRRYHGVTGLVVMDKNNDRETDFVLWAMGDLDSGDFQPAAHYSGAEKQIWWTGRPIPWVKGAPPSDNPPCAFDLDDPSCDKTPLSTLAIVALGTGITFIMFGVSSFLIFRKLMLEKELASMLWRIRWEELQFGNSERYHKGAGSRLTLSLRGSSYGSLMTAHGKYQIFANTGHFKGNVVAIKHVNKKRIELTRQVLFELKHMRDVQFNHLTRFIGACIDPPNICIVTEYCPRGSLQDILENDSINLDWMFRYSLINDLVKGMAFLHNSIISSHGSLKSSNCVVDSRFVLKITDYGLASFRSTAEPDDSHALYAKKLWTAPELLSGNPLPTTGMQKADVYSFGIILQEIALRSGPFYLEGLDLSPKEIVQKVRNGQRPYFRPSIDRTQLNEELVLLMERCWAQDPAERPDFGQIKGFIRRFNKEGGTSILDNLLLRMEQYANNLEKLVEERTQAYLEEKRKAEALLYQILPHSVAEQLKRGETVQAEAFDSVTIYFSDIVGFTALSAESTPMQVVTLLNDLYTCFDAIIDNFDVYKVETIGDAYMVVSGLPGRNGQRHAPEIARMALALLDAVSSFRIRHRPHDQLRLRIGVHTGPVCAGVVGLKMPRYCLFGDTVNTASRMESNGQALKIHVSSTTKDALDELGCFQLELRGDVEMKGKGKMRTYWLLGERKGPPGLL
Method in brief: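 Luminescence from a genetically encoded cGMP luciferase biosensor in hNpr2-expressing HEK293 cells is read before and 20 min after adding 1 nM hNppC. Test compounds, in interplate 1:5 titrations, are added 30-50 min ahead of the agonist.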

[3] = NS1 protein of Zika virus - qHTS assay to identify small molecule inhibitors in human HEK 293 cells (AID 1347053; active = well fitted curve in the direction sought with a large enough effect; an effect the other way counts as inactive or inconclusive; also: series mostly up to about 46 µM; nearly all actives have a fitted effect of over 55% in size)
Method in brief: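 In this cell-based screen, HEK 293 cultures received compound for one hour before Zika MR766 at MOI = 0.5. NS1 was quantified 24 hours later by TR-FRET, normalized to virus-free wells and infected wells.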

[4] = molecular target: T1, Tyrosine-protein phosphatase non-receptor type substrate 1 (Homo sapiens) + Leukocyte surface antigen CD47 (Homo sapiens) (UniProt P78324+Q08722); assay: CD47-SIRPalpha protein protein interaction - Alpha assay qHTS validation (AID 1347059; active = well fitted curve in the direction sought with a large enough effect; an effect the other way counts as inactive or inconclusive;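 also: bead proximity luminescence from CD47 binding SIRPalpha after compound preincubation with SIRPalpha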; also: potency is read from the fitted curve at half-maximal effect)
T1 sequence (P78324 whole entry, looked up): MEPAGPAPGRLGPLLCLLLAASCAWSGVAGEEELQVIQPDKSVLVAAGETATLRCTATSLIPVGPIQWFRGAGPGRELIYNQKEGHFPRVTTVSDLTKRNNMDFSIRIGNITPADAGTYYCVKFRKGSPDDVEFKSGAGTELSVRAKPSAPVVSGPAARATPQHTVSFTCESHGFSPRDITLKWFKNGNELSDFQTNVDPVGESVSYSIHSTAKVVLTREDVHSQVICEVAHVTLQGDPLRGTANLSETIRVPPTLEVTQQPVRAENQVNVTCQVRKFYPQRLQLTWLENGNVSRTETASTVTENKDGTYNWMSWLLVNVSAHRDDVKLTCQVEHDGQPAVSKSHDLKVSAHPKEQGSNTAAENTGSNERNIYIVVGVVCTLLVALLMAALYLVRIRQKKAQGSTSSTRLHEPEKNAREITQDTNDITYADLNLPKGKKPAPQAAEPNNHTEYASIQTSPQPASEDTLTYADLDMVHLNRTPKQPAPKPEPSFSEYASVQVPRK
T1 sequence (Q08722 whole entry, looked up): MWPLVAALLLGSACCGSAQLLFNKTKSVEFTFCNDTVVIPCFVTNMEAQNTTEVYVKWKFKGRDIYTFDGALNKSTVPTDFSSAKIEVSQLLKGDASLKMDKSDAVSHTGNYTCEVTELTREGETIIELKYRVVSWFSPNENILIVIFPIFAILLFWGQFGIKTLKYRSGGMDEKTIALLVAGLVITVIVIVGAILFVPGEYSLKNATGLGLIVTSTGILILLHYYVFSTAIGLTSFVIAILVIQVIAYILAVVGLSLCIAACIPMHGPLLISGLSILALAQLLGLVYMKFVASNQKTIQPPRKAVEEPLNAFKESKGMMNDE
Method in brief: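 SIRPalpha-biotin 25 nM + cpd, 30 min RT, dark; add CD47-His 12.5 nM, 30 min; add Ni-NTA/SAV beads 10 ug/mL, 30 min; AlphaScreen. Buffer PBS pH 7.4 + 0.05% IGEPAL CA-630. Non-biotinylated SIRPalpha as control inhibitor.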

[5] = molecular target: Parathyroid hormone/parathyroid hormone-related peptide receptor (Homo sapiens) (UniProt Q03431); assay: qHTS for PTHR1 Agonists: Optimization Screen against the NCGC LOPAC library (AID 1347079; active = well fitted curve in the direction sought with a large enough effect; an effect the other way counts as inactive or inconclusive;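 also: GloSensor cAMP luminescence in HEK-293 GP2 cells expressing human PTHR1 with IBMX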)
Chain of Parathyroid hormone/parathyroid hormone-related peptide receptor (Homo sapiens) (Q03431 whole entry, looked up): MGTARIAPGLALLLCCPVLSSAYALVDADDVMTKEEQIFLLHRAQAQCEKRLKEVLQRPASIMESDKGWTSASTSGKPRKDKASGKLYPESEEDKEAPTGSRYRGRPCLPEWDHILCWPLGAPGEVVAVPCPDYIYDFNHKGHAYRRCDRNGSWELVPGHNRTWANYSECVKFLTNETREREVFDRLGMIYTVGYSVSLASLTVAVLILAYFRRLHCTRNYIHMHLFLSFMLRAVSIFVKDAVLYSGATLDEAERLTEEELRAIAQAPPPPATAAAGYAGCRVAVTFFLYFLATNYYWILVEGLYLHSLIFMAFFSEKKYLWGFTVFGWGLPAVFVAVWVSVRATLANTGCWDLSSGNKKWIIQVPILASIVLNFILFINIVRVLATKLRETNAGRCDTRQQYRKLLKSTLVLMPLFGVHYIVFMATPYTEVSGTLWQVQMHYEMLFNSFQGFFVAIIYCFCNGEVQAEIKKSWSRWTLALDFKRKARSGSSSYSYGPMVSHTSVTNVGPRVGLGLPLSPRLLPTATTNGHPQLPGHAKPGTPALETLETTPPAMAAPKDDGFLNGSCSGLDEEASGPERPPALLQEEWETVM
Method in brief: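 Signal increase flags agonism. GP2 cells, derived from HEK-293, express human PTHR1 and a GloSensor cAMP construct.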

[6] = qHTS for Inhibitors of the Functional Ribonucleoprotein Complex (vRNP) of Lassa (LASV) Arenavirus: LASV Primary Screen - GLuc reporter signal (AID 1347082; calls by dose curve; tested in HEK293 reporter line; also: nearly all actives have a fitted effect of over 60% in size; also: potency is read from the fitted curve at half-maximal effect)
[7] = qHTS for Inhibitors of the Functional Ribonucleoprotein Complex (vRNP) of Lassa (LASV) Arenavirus: Viability assay - alamar blue signal for LASV Primary Screen (AID 1347083; calls by dose curve; tested in HEK293 reporter line; also: nearly all actives have a fitted effect of over 80% in size; also: potency is read from the fitted curve at half-maximal effect)
[8] = qHTS for Inhibitors of the Functional Ribonucleoprotein Complex (vRNP) of Lymphocytic Choriomeningitis Arenaviruses (LCMV): Viability assay - alamar blue signal for LCMV Primary Screen (AID 1347085; calls by dose curve; tested in HEK293 reporter line; also: series mostly up to about 57 µM; nearly all actives have a fitted effect of over 80% in size)
[9] = molecular target: Nucleoprotein (Lymphocytic choriomeningitis virus (strain Armstrong)) (UniProt P09992); assay: qHTS for Inhibitors of the Functional Ribonucleoprotein Complex (vRNP) of Lymphocytic Choriomeningitis Arenaviruses (LCMV): LCMV Primary Screen - GLuc reporter signal (AID 1347086); also: series mostly up to about 57 µM; nearly all actives have a fitted effect of over 70% in size
Chain of Nucleoprotein (Lymphocytic choriomeningitis virus (strain Armstrong)) (P09992 whole entry, looked up): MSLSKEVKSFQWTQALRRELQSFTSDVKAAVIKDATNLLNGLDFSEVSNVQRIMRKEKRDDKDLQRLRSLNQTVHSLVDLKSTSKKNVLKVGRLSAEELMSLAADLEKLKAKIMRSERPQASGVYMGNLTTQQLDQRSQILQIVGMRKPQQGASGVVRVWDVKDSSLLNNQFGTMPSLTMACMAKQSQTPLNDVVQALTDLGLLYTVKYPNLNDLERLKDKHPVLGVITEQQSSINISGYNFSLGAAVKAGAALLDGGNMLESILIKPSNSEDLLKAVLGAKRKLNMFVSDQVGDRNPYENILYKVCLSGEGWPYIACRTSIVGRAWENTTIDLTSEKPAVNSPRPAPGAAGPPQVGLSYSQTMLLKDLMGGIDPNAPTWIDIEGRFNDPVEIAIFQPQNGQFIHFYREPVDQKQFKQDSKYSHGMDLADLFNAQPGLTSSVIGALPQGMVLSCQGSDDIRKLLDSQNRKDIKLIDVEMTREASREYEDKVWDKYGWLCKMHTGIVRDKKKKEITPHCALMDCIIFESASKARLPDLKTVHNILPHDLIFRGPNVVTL

[10] = molecular target: T1, Tyrosine-protein phosphatase non-receptor type substrate 1 (Homo sapiens) + Leukocyte surface antigen CD47 (Homo sapiens); assay: CD47-SIRPalpha protein protein interaction - LANCE assay qHTS validation (AID 1347057; active = well fitted curve in the direction sought with a large enough effect in the signal ratio, with a control signal flat, not every such curve was filed as active; the % refers to the signal ratio; also: series mostly up to about 38 µM)
Method in brief: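 Inhibition of soluble CD47/SIRPalpha ectodomain association by titrated compounds, measured as 665/615 nm time-resolved FRET ratio after sequential 30 min room-temperature incubations.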

[11] = molecular target: T1, Tyrosine-protein phosphatase non-receptor type substrate 1 (Homo sapiens) + Leukocyte surface antigen CD47 (Homo sapiens); assay: CD47-SIRPalpha protein protein interaction - HTRF assay qHTS validation (AID 1347058; active = well fitted curve in the direction sought with a large enough effect in the signal ratio, not every such curve was filed as active; the % refers to the signal ratio; also: series mostly up to about 38 µM)
Method in brief: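 Soluble extracellular domains (6His-CD47, Avi-tag-biotinylated SIRPalpha) in PBS pH 7.4 with 0.05% IGEPAL CA-630. Compounds were preincubated 30 min at RT with CD47 and anti-His-Eu, then SIRPalpha and SAV-XL665 were added. TR-FRET 665/615 ratio.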

Compound | Potency [1] | Potency [2] | outcome [3] | Potency [4] | Potency [5] | Potency [6] | Potency [7] | Potency [8] | Potency [9] | Potency [10] | outcome [11]
CCCN1CCc2cc(O)cc3c2[C@H]1Cc1ccc(O)c(O)c1-3 | inactive | inactive | inactive | inactive | inactive | inactive | inactive | inactive | inactive |  | 
CC(C)CC(NP(=O)(O)O[C@@H]1O[C@@H](C)[C@H](O)[C@@H](O)[C@H]1O)C(=O)NC(Cc1c[nH]c2ccccc12)C(=O)O (some centres undefined) |  |  |  |  |  | inactive | inactive | inactive | inactive |  | 
[Cl-].[Cl][Pt].[NH2-].[NH2-].c1ccncc1 |  |  | inactive |  |  |  |  |  |  |  | 
N[C@@]1(C(=O)O)CC[C@@H](C(=O)O)C1 |  | inactive | inactive | inactive | inactive | inactive | inactive | inactive | inactive | inactive | inactive
C[C@H]1C2Cc3ccc(O)cc3[C@@]1(C)CCN2CC1CC1 |  |  | inactive |  |  |  |  |  |  | inactive | inactive
C#CCN[C@H](C)Cc1ccccc1 |  | inactive | inactive | inactive | inactive | inactive | inactive | inactive | inactive | inactive | 
C[C@]12Cc3cn4c(nc3C=C1CCC1C2CC[C@@]2(C)[C@H]1CC[C@@]2(O)C#N)nc1ccccc14 (some centres undefined) |  |  | inactive | inactive | inactive |  |  |  |  | inactive | 
N[C@@H](Cn1ccc(=O)[nH]c1=O)C(=O)O | inactive | inactive |  |  | inactive | inactive | inactive | inactive | inactive |  | 
C[N+](C)(C)CC#CCOC(=O)Nc1cccc(Cl)c1 |  | inactive | inactive | inactive | inactive | inactive | inactive | inactive | inactive | inactive | 
O=C1/C(=C/c2ccccc2)C[C@@]2(O)[C@H]3Cc4ccc(O)c5c4[C@@]2(CCN3CC2CC2)[C@H]1O5 |  |  |  | inactive |  |  |  |  |  | inactive | 
N[C@@H](CCl)C(=O)O | inactive | inactive |  |  | inactive | inactive | inactive | inactive | inactive |  | 
CN(N=O)c1cc(O)ccc1O | inactive |  | inactive |  | inactive | inactive | inactive | inactive | inactive | inactive | 
CCCCCCC(C)(C)c1ccc([C@@H]2C[C@H](O)CC[C@H]2CCCO)c(O)c1 | inactive | inactive |  |  | inactive | inactive |  | inactive |  |  | 
CC1OC1P(=O)(O)O (centres undefined) |  |  |  |  |  | inactive | inactive | inactive | inactive |  | 
CCCn1c(C)c(C(=O)c2ccc3ccccc3c2)c2ccccc21 | inactive | inactive |  |  | inactive | inactive | inactive | inactive | inactive |  | 
CCCN(CCC)CCc1c[nH]c2ccc(C(N)=O)cc12 | inactive | inactive |  |  | inactive | inactive | inactive | inactive | inactive |  | 
Nc1cc2c(ncn2CCOCP(=O)(O)O)c(=O)[nH]1 |  |  | inactive |  |  |  |  |  |  | inactive | 
CCN(CC)c1ncnc2c1ncn2[C@@H]1O[C@H](COP(=O)(O)OP(=O)(O)C(Br)(Br)P(=O)(O)O)[C@@H](O)[C@H]1O |  |  |  |  |  | inactive | inactive | inactive | inactive |  | 

Compound | Potency [1] | Potency [2] | outcome [3] | Potency [4] | Potency [5] | Potency [6] | Potency [7] | Potency [8] | Potency [9] | Potency [10] | outcome [11]
Cc1c2ccncc2c(C)c2c1[nH]c1ccccc12 | 10.7 µM (active) | 5.21 µM (active) |  |  | inactive | inactive |  |  | inactive | inactive | inactive
C[C@@H]1O[C@H](C[N+](C)(C)C)CS1 | inactive | inactive |  |  | inactive | inactive | inactive | inactive | inactive |  | 
CNc1ccc2oc(C[C@H]3O[C@@]4(CC[C@H]3C)O[C@H]([C@H](C)C(=O)c3ccc[nH]3)[C@H](C)C[C@H]4C)nc2c1C(=O)O | inactive | inactive |  | inactive | inactive | 7.08 µM (active) | 11.2 µM (active) | inactive | inactive | inactive | 
CC1(C(=O)O)C2CCC(O2)C1(C)C(=O)O (centres undefined) | inactive | inactive |  | inactive | inactive |  |  |  |  | inactive | inactive
CC(=O)c1c(O)c(C)c(O)c(Cc2c(O)c3c(c(C(=O)/C=C/c4ccccc4)c2O)OC(C)(C)C=C3)c1O | inactive |  |  | 16.5 µM (active) | inactive | inactive | inactive | inactive | inactive | inactive | 
C[C@H](N)Cc1cccc(C(F)(F)F)c1 | inactive |  | inactive |  | inactive | inactive | inactive | inactive | inactive | inactive | 
C[N+]1(C)[C@@H]2CC(OC(=O)[C@H](CO)c3ccccc3)C[C@H]1[C@H]1O[C@@H]12 (some centres undefined) |  |  |  |  |  | inactive | inactive | inactive | inactive |  | 
COc1ccc2c(c1)[C@@]13CCCC[C@H]1[C@@H](C2)NCC3 | inactive | inactive |  |  | inactive | inactive | inactive | inactive | inactive |  | 
C[N+]1(C)CCC(OC(=O)C(c2ccccc2)c2ccccc2)CC1 |  |  |  |  |  | inactive | inactive | inactive | inactive |  | 
O=C(NC1CN2CCC1CC2)c1cc2ccoc2cn1 (centres undefined) |  |  | inactive | inactive |  |  |  |  |  | inactive | inactive
CC(C)(C)c1cc(C=C(C#N)C#N)cc(C(C)(C)C)c1O | 0.301 µM (active) | 0.414 µM (active) |  | inactive | inactive |  |  |  |  | inactive | 
C=CCN1CCc2cccc3c2[C@H]1Cc1ccc(O)c(O)c1-3 | inactive | inactive |  |  | inactive | inactive | inactive | inactive | inactive |  | 
CC(C)(C)OC(=O)NC1[C@H]2CNC[C@@H]12 (some centres undefined) |  |  | inactive | inactive |  |  |  |  |  | inactive | 
COc1cc(CC(C)N)c(OC)cc1I (centres undefined) |  | inactive |  |  | inactive | inactive | inactive | inactive | inactive |  | 
O=C(O)c1cc[c]([Hg][Cl])cc1 |  | inactive |  |  | inactive | inactive | inactive | inactive | inactive |  | 
N#C/C(=C/c1ccc(O)c(O)c1)C(N)=S | inactive | inactive | inactive |  |  | inactive | inactive | inactive | inactive |  | 
NNC(=O)c1ccc(O)cc1 | inactive | inactive |  | inactive | inactive | inactive | inactive | inactive | inactive | inactive | 

Source: PubChem BioAssay (NCATS)
